Screening results (PubChem)
Compounds with a hit are over-represented: about 1.6% of the library has one in this group of screens.
NALP1 yeast inh: NALP1 inflammasome inhibitors in reconstituted yeast, colorimetric, S. cerevisiae, triplicate retest; S. cerevisiae NALP1/ASC/caspase-1 growth, X-gal OD620, 72 h; inhibition, % at 10 µM; actives 0.61% (n = 280,000); AID 2071, 2009; in the data active = inhibition mostly above about 24%, no sharp cut-off; inactive = mostly below about 32%
MOR-DOR ag: agonists of OPRM1-OPRD1 heterodimerization, primary screen, cell-based, luminescence; Mu-type opioid receptor (Homo sapiens) + Delta-type opioid receptor (Homo sapiens), …; cells; activation, % at 9.3 µM; actives 0.3% (n = 340,000); AID 504326, 2011; in the data active = activation above about 18%
PolyA inh: polyadenylation inhibitors in yeast reporter cells, primary screen, luminescence, S. cerevisiae; S. cerevisiae SKY197-pL101 polyadenylation reporter, beta-gal luminescence; efflux-impaired pdr1/pdr3 knockout yeast; score 100 = 6 SD above DMSO; activity score, % at 12 µM; actives 0.02% (n = 300,000); AID 1875, 2009;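 active = lowest replicate activity score at least 50, where 100 means six control SD above control mean; inconclusive = lowest score under 50 but half or more replicates reach 50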;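 also: yeast exposed to compound for 9 h at 30 °C; higher score means more reporter readthrough which indicates perturbed polyadenylation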
HTR5A inv ag: HTR5A inverse agonists in luminescence cell assay, primary screen, counter-screen for OPRM1-OPRD1 heterodimer inverse agonist project, full-deck HTS. 5-hydroxytryptamine receptor 5A (Homo sapiens), P47898. HTR5A cell line, inverse agonism. inhibition, % at 9.3 µM. actives 0.083% (n = 340,000); in the data active = inhibition mostly above about 23%, no sharp cut-off; inactive = mostly below about 18%
Target sequence (P47898 whole entry, looked up): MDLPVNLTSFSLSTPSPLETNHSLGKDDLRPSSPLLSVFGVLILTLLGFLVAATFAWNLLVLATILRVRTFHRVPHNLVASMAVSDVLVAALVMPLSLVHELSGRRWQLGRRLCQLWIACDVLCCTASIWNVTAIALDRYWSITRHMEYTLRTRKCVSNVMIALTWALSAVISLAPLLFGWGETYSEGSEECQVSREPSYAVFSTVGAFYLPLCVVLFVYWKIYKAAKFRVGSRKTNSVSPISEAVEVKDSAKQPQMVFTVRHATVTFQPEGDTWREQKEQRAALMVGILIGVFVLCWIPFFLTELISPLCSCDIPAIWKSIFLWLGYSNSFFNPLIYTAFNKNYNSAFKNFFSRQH
MOR-DOR inv ag: inverse agonists of MOR-DOR heterodimerization, primary screen, cell-based, luminescence | cell-based MOR-DOR heterodimer luminescence, inverse agonism | inhibition, % at 9.3 µM | actives 0.21% (n = 340,000) | AID 504357, 2011; in the data active = inhibition above about 22%, passing the limit was not always enough
HTR5A ag: HTR5A agonists in luminescence cell assay, primary screen, counter-screen for OPRM1-OPRD1 heterodimer agonist project, full-deck HTS; cell-based; activation, % at 9.3 µM; actives 0.61% (n = 340,000); in the data active = activation mostly above about 9.5%, no sharp cut-off; inactive = mostly below about 7.6%
Each line names hits and unclear results; the compound was inactive in the other large screens.

O=C(NC(c1ccccc1)c1c(O)ccc2ccccc12)c1ccccc1Cl (stereo unspecified)	HTR5A ag 11 (no result: PolyA inh)
Nc1cc2nsnc2cc1Br	MOR-DOR ag 31.9, HTR5A ag 13.3
COc1ccc(CC(=O)NC2CC2)cc1OC	none
CN(C)C(C)(C)C#CCC(c1ccccc1)c1ccccc1	NALP1 yeast inh 64.1
Nc1cc(=O)[nH]c(SCC(=O)N2CCN(S(=O)(=O)c3ccc4ccccc4c3)CC2)n1	none
CC(C)C(NC(=O)CSCc1ccc([N+](=O)[O-])cc1)C(C)C	none
NC(=S)c1cc2cc(Cl)ccc2oc1=O	none (no result: NALP1 yeast inh, MOR-DOR ag, HTR5A inv ag, MOR-DOR inv ag, HTR5A ag)
CNC(=O)c1[nH]cnc1C(=O)Nc1ccc(OC)cc1	none (no result: NALP1 yeast inh)
O=C1NC(c2ccc(-c3ccccc3[N+](=O)[O-])o2)C(C(=O)c2ccccc2)C(O)(C(F)(F)F)N1 (stereo unspecified)	none
O=C(Cc1cccs1)Nc1cc(SCCO)cc([N+](=O)[O-])c1	none
Cc1cc(O)c(C(C)C)cc1N=Nc1ccccc1C(=O)O	NALP1 yeast inh 38
Cc1ccc(Nc2nc(N)nc(CCl)n2)c(C)c1	MOR-DOR ag 61.3, HTR5A ag 62.5
COc1cc(NC(=O)COc2cccc3c2OC(C)(C)C3)cc(OC)c1OC	HTR5A ag 13.7 (no result: NALP1 yeast inh, PolyA inh)
CCCOc1ccc(C(=O)N/N=C/c2ccc(-c3ccc(S(=O)(=O)Nc4ncccn4)cc3)o2)cc1	NALP1 yeast inh 42.7
O=C(COCC(=O)Nc1cccc(C(F)(F)F)c1)Nc1cccc(C(F)(F)F)c1	NALP1 yeast inh 38.5
Cc1cc(C)c(CN2CCC(CO)(CCOc3ccccc3)CC2)cc1C	none
CN(C)C(C)(C)C#CCCCCC#CC(C)(C)N(C)C	none (no result: PolyA inh)
COc1ccc(/C=N/NS(=O)(=O)c2ccc(F)cc2)cc1CN1CCSCC1	NALP1 yeast inh 30, PolyA inh inconclusive
Nc1nonc1-n1nnc(C(=O)N/N=C/c2cccc(Cl)c2)c1-c1ccc2c(c1)OCO2	HTR5A ag 10.0
O=C(Nc1ccccc1)Nc1cccc(C(F)(F)F)c1	none
COc1ccc(/C=C2\CCCc3c2nc2ccccc2c3C(=O)OCC(=O)c2c(N)n(C)c(=O)n(C)c2=O)cc1	none (no result: MOR-DOR ag, HTR5A inv ag, MOR-DOR inv ag, HTR5A ag)
O=C(CC1C(=O)NCCN1CC1CCCCC1)NCCCN1CCOCC1 (stereo unspecified)	none
O=C(NCCCN1CCOCC1)C(C(=O)c1ccccc1)n1ccccc1=O (stereo unspecified)	NALP1 yeast inh 40.3
CCOc1ccc(Oc2c(C)oc3cc(O)ccc3c2=O)cc1	NALP1 yeast inh 24.8
O=C(Cn1ncc2c([nH]c3ccccc32)c1=O)NCC1CCN(Cc2ccc(F)cc2)CC1	NALP1 yeast inh 29
C/C(=N\NC(=O)COc1ccc(C)cc1[N+](=O)[O-])c1cccs1	PolyA inh 98.0
Cc1ccc(Cl)cc1N1CCN(S(=O)(=O)c2ccc(-c3ccc(=O)[nH]n3)o2)CC1	none
COc1ccc(S(=O)(=O)N2CCOCC2)cc1NC(=O)CSc1ncccn1	HTR5A ag 11 (no result: NALP1 yeast inh, PolyA inh)
Cc1ccc(S(=O)(=O)N(CC(=O)N2CCOCC2)c2ccc(C(C)C)cc2)cc1	none
COc1cc(C)c(NC(=O)COc2cccc3c2OC(C)(C)C3)cc1OC	none (no result: NALP1 yeast inh, PolyA inh)
Cc1c(CN2CCC(CO)(CCOc3ccccc3)CC2)c(=O)n(-c2ccccc2)n1C	NALP1 yeast inh 26
O=Cc1s/c(=N\S(=O)(=O)c2ccccc2)n(CCCCl)c1Cl	MOR-DOR inv ag 34
COc1ccc(S(=O)(=O)N2CCCC(C(=O)NCc3ccncc3)C2)cc1Cl (stereo unspecified)	NALP1 yeast inh 26
COc1ccc2[nH]c3c(c2c1)CCN1C(=O)C(CC(=O)NC(C)(C)C)C[C@H](C(=O)N2CCCCC2)[C@@]31C (stereo partly specified)	none (no result: NALP1 yeast inh, PolyA inh)
CCOC(=O)c1c(SCCN2CCCC2)n(-c2ccccc2)c(=S)n(-c2ccccc2)c1=O	MOR-DOR inv ag 57.5 (no result: NALP1 yeast inh, PolyA inh)
CCCCNC(=O)[C@H]1C[C@H]1[C@@H](O)[C@H](CO)NC(=O)[C@H](Cc1ccccc1)NC(=O)OC(C)(C)C	none
Cc1ccc(C)c(OCCC(=O)NNC(=O)Cn2nc(C)cc2C)c1	HTR5A ag 12 (no result: NALP1 yeast inh)
COc1ccc(NC(=O)COc2cccc3c2OC(C)(C)C3)c(OC)c1	HTR5A ag 13.0 (no result: NALP1 yeast inh, PolyA inh)
COc1c2ccoc2c(OC(C)=O)c2oc(C)cc(=O)c12	HTR5A ag 9.8
CN1CCN(C2=C(NS(=O)(=O)c3cccs3)C(=O)c3ccccc3C2=O)CC1	none (no result: NALP1 yeast inh)
CN(C)S(=O)(=O)c1ccc(/C(O)=C2/C(=O)C(=O)N(Cc3cccnc3)C2c2ccncc2)cc1 (stereo unspecified)	none
O=C(CNC1CCCC1)Nc1cc(Cl)ccc1[N+](=O)[O-]	NALP1 yeast inh 44.8
N/C(Cc1ccc(Cl)cc1)=N\OC(=O)c1ccccc1	none
CCC(=O)OCOc1ccc(/C=C2/CCC(CN(C)C)C2=O)cc1 (stereo unspecified)	none (no result: NALP1 yeast inh, PolyA inh)
CCN1CCN(CC(O)COc2ccc(Cl)cc2)CC1 (stereo unspecified)	none
COc1ccc(C(=O)NCC(=O)NCC(c2ccco2)N(C)C)cc1OC (stereo unspecified)	none
CCCCOc1ccc(CSC2=NCCN2)cc1[N+](=O)[O-]	NALP1 yeast inh 47.4
CCOc1ccc(N/C=C/C(=O)c2ccccc2)c([N+](=O)[O-])c1	NALP1 yeast inh 51
Cn1c(C(=O)NCc2ccccn2)cc2c(=O)n(C)c3ccccc3c21	HTR5A ag 13
C/C(=N\NC(=O)CNc1cccc(Cl)c1C)c1cccs1	none
CCCc1nnc(SCC(=O)N2CCCCC2C)n1CCOC (stereo unspecified)	NALP1 yeast inh 24
Cc1ccc(N(NC(=O)C(O)(c2ccccc2)c2ccccc2)C(=O)CCl)cc1	MOR-DOR ag 31.4, HTR5A ag 48.2
O=C(Cc1ccc(F)cc1)Nc1nccs1	none
Oc1ccc2ccccc2c1-c1sc(Nc2ccccc2)n[n+]1-c1ccc(F)cc1	none
CCCNC(=O)CSc1nnc(-c2ccccc2Br)n1-c1cccc(C(F)(F)F)c1	none (no result: PolyA inh)
NC1=C(Cl)C(=O)c2ccccc2C1=O	none (no result: NALP1 yeast inh, PolyA inh)
COc1ccccc1NCC(=O)N/N=C(\C)c1cccs1	HTR5A ag 13.8
CC(NC(=O)CCCCCN1C(=O)c2ccccc2C1=O)c1ccc2c(c1)CCCC2 (stereo unspecified)	none
COCc1cc(C)nc(N2CCN(Cc3ccccc3)CC2)c1C#N	NALP1 yeast inh 41
COc1ccc(-c2cc(C)no2)cc1S(=O)(=O)N(C)c1ccc(C)cc1	none
COc1ccccc1CNC(=O)[C@H](C)NC(=O)C1CCN(C(=O)[C@@H](N)CCSC)CC1	none
